Screening results (PubChem BioAssay)
Cycloheximide cs = counter-screen for Shiga toxin inhibitors: cycloheximide protein synthesis inhibition. cell reporter, cycloheximide protein synthesis inhibition counterscreen. max response, %. hit rate 12% among 300,000; in the data active = max response mostly above about 13%, no sharp cut-off; inactive = mostly below about 14%; note: read at 38.3 µM for the half of the compounds with a filed dose; 0% is about no effect
Shiga toxin inh = Shiga toxin inhibition; Vero cells, Shiga toxin protein synthesis inhibition reporter; AID 2315; hit rate 9.2% among 290,000; inhibition, % at 38.7 µM; in the data active = inhibition mostly above about 28%, no sharp cut-off; inactive = mostly below about 43%; note: 0% is about no effect
FBPA Giardia inh = inhibitors of Giardia lamblia fructose-1,6-bisphosphate aldolase; hit rate 0.71% among 290,000; A8B2U2; purified Giardia FBPA; Potency, µM (top dose mostly 59.6 µM), without a hit: at the top dose activity, negative = inhibition, hits mostly inhibitors; note: potency is the fitted concentration of half-maximal effect; % is set by controls: 0 for no effect and ±100 for the full control effect; nearly all actives have a fitted effect of over 55% in size
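Giardia FBPA (40 nM reagent) was preincubated 10 min at RT with compound (up to 57.5 uM final), then substrate plus GAPDH/TPI/NAD/arsenate coupling system with diaphorase/resazurin was added; resorufin fluorescence (525/598 nm) was read after 20 min.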
TbPYK inhibitor = inhibitors of Trypanosoma brucei pyruvate kinase; Q57TT1; TbPYK enzyme, Kinase-Glo Plus ATP luminescence, 45 min; Potency, µM (highest dose often 76.8 µM), without a hit: at the highest dose activity, negative = inhibition, usual class: inhibitors; hit rate 0.12% among 410,000; AID 624173; note: potency is the fitted concentration of half-maximal effect; % is set by controls: 0 for no effect and ±100 for the full control effect; nearly all actives have a fitted effect of over 50% in size
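Glycolytic pyruvate kinase of T. brucei was incubated with substrate, test compound and 130 uM ADP for 45 minutes at room temperature. Luminescent Kinase-Glo Plus signal was measured after 10 minutes.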
LmPK inh = inhibitors of Leishmania mexicana pyruvate kinase; hit rate 0.37% among 290,000; purified LmPK, Kinase-Glo ATP luminescence, 1 h; Potency, µM (series often up to 57.5 µM), for the others: at the highest dose activity change, negative = inhibition, hits mostly inhibitors; note: potency is the fitted concentration of half-maximal effect; % is set by controls: 0 for no effect and ±100 for the full control effect
Target sequence (Q27686 whole entry, looked up): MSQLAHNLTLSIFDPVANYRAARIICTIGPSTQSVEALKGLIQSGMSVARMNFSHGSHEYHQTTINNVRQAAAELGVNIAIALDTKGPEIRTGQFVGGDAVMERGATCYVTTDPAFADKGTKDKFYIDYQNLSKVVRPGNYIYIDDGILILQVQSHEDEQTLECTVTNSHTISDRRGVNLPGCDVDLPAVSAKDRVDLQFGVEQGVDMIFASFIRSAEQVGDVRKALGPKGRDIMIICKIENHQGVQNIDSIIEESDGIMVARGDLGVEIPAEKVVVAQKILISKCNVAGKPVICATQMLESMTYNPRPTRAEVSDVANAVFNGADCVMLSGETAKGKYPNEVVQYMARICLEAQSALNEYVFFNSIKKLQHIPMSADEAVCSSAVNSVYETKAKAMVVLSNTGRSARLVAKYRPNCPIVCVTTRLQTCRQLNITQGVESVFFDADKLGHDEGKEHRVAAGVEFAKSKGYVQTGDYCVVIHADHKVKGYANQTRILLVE
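Screened at intermediate enzyme activity to detect both inhibitors and activators: LmPK at 0.1 nM, with a 0.5 nM enzyme column as activation reference. PEP 0.5 mM, ADP 0.1 mM; ATP detected by luminescence after 1 h.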
RE007 growth inh = less growth of the S. pombe RE007 Vpr strain; S. pombe RE007 Vpr strain, BacTiter-Glo ATP luminescence, 24 h; Potency, µM (titrated, usually from 92.2 µM), inactives show at the highest dose activity change, negative = less growth, actives largely listed as inhibitors; hit rate 0.21% among 360,000; AID 651644; active = well fitted falling curve with a large enough effect; inconclusive = small, poorly fitted or top-dose-only effect; inactive = no such curve, though single readings can be large or run the other way; note: potency is the fitted concentration of half-maximal effect; % is set by controls: 0 for no effect and ±100 for the full control effect; nearly all actives have a fitted effect of over 50% in size
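Fission yeast RE007 carrying one integrated HIV-1 vpr copy, seeded at OD 0.01 in PMG+AL medium with 23 nL pinned compound. Grown 24 h at 30 degrees; viability read by BacTiter-Glo luminescence after 5 min.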
* hit, by the source's call; ? = inconclusive; . = not tested or not shown; + = active, no number. Shown is part of a subset that was picked to be rich in hits. Unless noted, calls come from the whole dose curve; as a rule, active = well fitted curve in the direction sought with a large enough effect; inconclusive = small, poorly fitted or top-dose-only effect, or another doubt; inactive = no such curve, though single readings can be large; an effect the other way counts as inactive or inconclusive.

SMILES	Cycloheximide cs	Shiga toxin inh	FBPA Giardia inh	TbPYK inhibitor	LmPK inh	RE007 growth inh
CCCCC(=O)Oc1ccc2oc(-c3ccc(OC)cc3)cc(=O)c2c1	.	.	.	-0.7%	.	.
COc1ccc(Nc2nc3ccc(OC)cc3s2)cc1	43.7*	82.1*	-23.1%	4.0%	4.0%	-16.1%
C=CCOc1ccc2c(OC)c3ccoc3nc2c1OC	25.8*	39.1*	2.0%	-0.3%	1.8%	-27.8%
O=C(NCc1cccs1)c1cc2c(s1)-c1ccccc1OC2	20.0*	32.0	-11.3%	1.8%	3.0%	6.5%
O=C(Nc1ccc([N+](=O)[O-])cc1Cl)c1cccc([N+](=O)[O-])c1	.	.	.	-7.5%	.	1.3%
Cc1cc(NC(=O)c2cc(-c3ccc(O)cc3)on2)no1	42.2*	92.6*	7.7%	5.0%	1.0%	3.1%
CCCC/C(=N\NC(=O)c1ccc(Br)o1)c1ccccc1	31.6*	46.0*	-0.7%	-5.2%	4.7%	-10.1%
O=C(Cc1cccc2ccccc12)Nc1c(F)cccc1F	18.1*	58.3*	9.9%	1.9%	-2.7%	12.6%
CN(C)/C=N/C(=S)Nc1ccc(Cl)c(Cl)c1	40.4*	111.5*	-7.9%	-5.6%	-9.6%	?
CC(=O)c1ccc(NC(=O)Cc2cccs2)cc1	27.6*	.	9.4%	0.7%	-0.8%	6.5%
O=C1C(Nc2cccc(O)c2)=C(N2CCCCC2)C(=O)c2ccccc21	34.5*	51.2*	?	-22.6%	-3.3%	-27.6%
CC(C)Oc1cccc(-c2cc(C(=O)NN3CCOCC3)c3ccccc3n2)c1	12.4*	17.5	.	6.2%	1.7%	10.2%
COc1cccc(-c2nnn(CC(C)=O)n2)c1	53.2*	+	1.2%	-2.4%	-9.8%	-1.8%
O=C(Nc1ccc(S(=O)(=O)Nc2ncccn2)cc1)c1cc(=O)c2ccccc2o1	.	.	.	4.0%	.	.
O=C(Nc1ccccc1F)c1ccc(C(=O)c2ccccc2)cc1	28.9*	75.0*	.	-1.3%	3.6%	0.2%
CC1CCCCN1C(=O)CSc1n[nH]c(-c2ccccc2)n1 (stereo not given)	.	.	.	0.4%	.	.
CCOP(=O)(OCC)C(C)(C)NC(=O)Nc1ccc(Cl)c(Cl)c1	-2.0	9.8	1.0%	0.9%	7.8%	2.3%
COc1ccc(OC)cc1	.	.	.	2.9%	.	-7.0%
CCc1ccccc1NC(=O)Nc1ccsc1C(=O)OC	12.8	27.6	6.0%	0.0%	5.8%	3.6%
CCOC(=O)c1ccc(OCC2c3cc(OC)c(OC)cc3CCN2C(=O)c2ccc(S(=O)(=O)N3CCCC3)cc2)cc1 (stereo not given)	.	.	.	-2.4%	.	.
CCC1(C)N=C(c2ccc3c(c2)OCO3)CC(c2ccccc2O)N1 (stereo not given)	44.3*	65.9*	-9.2%	-9.4%	10µM*	-1.2%
CN1CC(c2ccccc2)C2(SC(=S)N(Cc3ccco3)C2=O)C12C(=O)Nc1ccccc12 (stereo not given)	8.4	24.4	-7.4%	-4.5%	2.1%	12.1%
CS(=O)(=O)c1ccc2nc(NC(=O)c3cccc(Cl)c3)sc2c1	4.8	29.9	0.1%	-18.1%	-10.3%	-10.6%
CC(=O)c1c(C)[nH]c(C(=O)NCCc2ccccc2)c1C	36.4*	104.2*	9.0%	2.8%	2.4%	1.2%
COCC(=O)N1CCCC(C(=O)c2ccc(-c3ccccc3)c(F)c2)C1 (stereo not given)	28.3*	19.9	-0.1%	0.5%	-1.1%	1.2%
SMILES	Cycloheximide cs	Shiga toxin inh	FBPA Giardia inh	TbPYK inhibitor	LmPK inh	RE007 growth inh
O=C(c1ccco1)N1CCN(C(c2cccs2)c2nnnn2C2CCCC2)CC1 (stereo not given)	0.5	-5.5	0.1%	-1.6%	0.7%	38.1%
O=C(/C=C/c1ccccc1Cl)Nc1ccncc1	24.7*	66.8*	-8.8%	-4.0%	-8.1%	-8.7%
O=C(CN1C(=O)COc2ccc(S(=O)(=O)N3CCCC3)cc21)N1CCN(c2cccc(C(F)(F)F)c2)CC1	.	.	.	2.1%	.	.
CSc1ccc(CC(=O)N2CCC(n3nccc3NC(=O)C3CC3)CC2)cc1	44.7*	75.4*	?	-7.0%	0.7%	5.1%
O=C(Nc1cccc(F)c1)c1ccc2ncsc2c1	48.8*	105.4*	9.5%	-3.2%	0.6%	-4.9%
O=C(Nc1ccc(Cl)cc1Cl)c1ccc2ncsc2c1	40.7*	77.7*	6.6%	-19.3%	3.4%	-4.2%
O=C(NCC1CCCO1)c1ccc(COc2ccccc2Br)cc1 (stereo not given)	15.0	+	1.1%	-14.2%	-0.1%	-5.7%
CCN(CC)CCOC(=O)c1ccc(N/C=C(/C#N)c2nc(-c3ccc(OC)cc3)cs2)cc1	-1.7	7.3	-5.6%	-2.7%	-2.8%	0.1%
O=C(Nc1ccc(F)cc1)N1CCN(c2nc3ccccc3s2)CC1	13.4	18.9	-1.0%	-3.8%	3.3%	-9.1%
Cc1ccc(C(=O)N(c2ccccc2)C2CC(C)N(C(=O)c3ccco3)c3ccccc32)cc1 (stereo not given)	17.7*	31.4	-8.5%	-1.3%	-4.7%	-4.8%
Cc1ccc(NC(=O)C2CC(=O)Nc3ncnn32)c(C)c1 (stereo not given)	-2.9	-5.2	-1.3%	1.0%	-0.6%	7.8%
CCC(CC)C(=O)Nc1cc(NC(=O)C(CC)CC)cc(C(=O)O)c1	-0.9	-3.4	7.3%	1.6%	2.2%	0.4%
O=C(Nc1cccc(C(F)(F)F)c1)C1CCCN(c2ncccn2)C1 (stereo not given)	-2.5	5.9	-28.4%	-4.5%	5.0%	-0.5%
CCOc1ccc(NC(=O)C2CCCN(S(=O)(=O)c3cccc4nonc34)C2)cc1 (stereo not given)	.	.	.	-3.6%	.	.
CN1CCN(CCCNC(=O)c2cnn(-c3ccc(F)cc3)c2-n2cccc2)CC1	.	.	.	-3.3%	.	.
COc1cc(SC)ccc1C(=O)Nc1ccc(Br)cn1	30.6*	76.1*	-12.0%	1.4%	?	-4.2%
COc1ccc(OC)c(NC(=O)c2nnn(CC(=O)Nc3ccc(C(C)C)cc3)c2N)c1	.	.	.	1.5%	.	.
CC1=CC(=O)C=C(C)C1=NOS(=O)(=O)c1ccccc1	27.0	10.5	3.97µM*	5.0%	3.4%	?
O=C1NN(c2ccccc2)C(=O)C1=Cc1ccccc1O	.	.	.	-2.3%	.	135.1%
COc1ccc(CCNC(=O)CSc2nc3[nH]ncc3c(=O)n2-c2ccc(C)c(Cl)c2)cc1OC	40.7*	96.4*	-1.6%	2.8%	14.0%	-1.7%
O=C(CCc1ccccc1)Nc1cccc(NC(=O)CCc2ccccc2)c1	-1.8	-11.6	1.6%	-0.6%	11.9%	-16.7%
CCOc1ccc(C(=O)Nc2cc(-c3cn4cccnc4n3)ccc2C)cc1OCC	.	.	.	-2.7%	.	.
O=C1C=C(NCc2ccccc2)CCC1	-0.7	5.7	3.0%	8.5%	-1.9%	-5.5%
Cc1cccc(C)c1NC(=O)Nc1cccs1	-0.5	-12.9	-6.6%	-2.2%	8.5%	-7.2%
CC(C)N1CCN(Cc2nc(-c3ccccc3)cs2)CC1CCO (stereo not given)	19.7*	24.3	-2.9%	5.8%	5.0%	0.1%
Clc1ccc(-c2nnc3cccc(Cl)n23)c(Cl)c1	-2.7	-13.3	-6.9%	-8.7%	-4.5%	30.2%
O=C(CN1C(=O)c2ccc([N+](=O)[O-])cc2C1=O)Nc1ccccc1N1CCCC1	.	.	.	-2.6%	.	1.9%
CNc1nc2c(C)cccn2c(=O)c1C=NCc1ccccc1	-2.5	-14.2	-1.1%	-10.6%	3.9%	17.9%
